# Sampled rows, rich in hits. Any-hit rate of the full collection: about 2.3%.
# Mcl1-Noxa inh = Mcl-1/Noxa binding inhibitors, primary screen, biochemical, TR-FRET, 1536-well; Induced myeloid leukemia cell differentiation protein Mcl-1 (Homo sapiens), Q07820; TR-FRET Mcl-1/Noxa peptide binding, 2 h; inhibition, % at 21.7 µM; actives 1.5% (n = 220,000);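 active means compounds that cut the protein-peptide binding signal by more than 50% relative to plate controls in a single-dose test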;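 further: His-tagged Mcl-1 with rhodamine Noxa BH3 peptide and terbium anti-His antibody; 0% = Mcl-1 plus Noxa peptide wells and 100% = peptide-only wells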
# MCL1 BIM primary = inhibitors of MCL1 binding to BIM-BH3, primary screen, biochemical, fluorescence polarization; Induced myeloid leukemia cell differentiation protein Mcl-1 (Homo sapiens), Q07820; GST-MCL1 / FITC-Bim-BH3 fluorescence polarization; inhibition, % at 10.9 µM; actives 0.68% (n = 320,000); AID 2057, 2009;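 active means inhibition above the mean inhibition of all tested compounds plus 3 SD, set per campaign, cut at about 40% in these data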;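 further: 0% = DMSO wells and 100% = unlabeled Bim-BH3 peptide control; higher means more loss of mP so more displacement of Bim peptide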
# Mcl1-Bid inh = Mcl-1/Bid binding inhibitors, primary screen, biochemical, TR-FRET, 1536-well; TR-FRET Mcl-1/Bid-Dy647 peptide binding; actives 0.97% (n = 220,000); inhibition, % at 21.7 µM; Induced myeloid leukemia cell differentiation protein Mcl-1 (Homo sapiens), Q07820;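 active means compounds that cut the binding signal by more than half at the single screening dose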;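 further: His-tagged Mcl-1 with europium anti-His antibody binding Bid BH3 peptide; 0% = Mcl-1 plus peptide wells and 100% = peptide-only wells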
# Mcl-1 Bim block = inhibitors of Bim peptide binding to Mcl-1, primary screen, biochemical, bead-based flow cytometry, multiplex; Bim peptide-Mcl-1 binding; inhibition, % at 10 µM; actives 0.1% (n = 190,000); AID 1009, 2008; in the data active means inhibition above about 40%;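 further: 0% = no compound tracer wells and 100% = peptide blocker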
# BCLXL inh = inhibitors of human Bcl-xL, primary screen, biochemical, fluorescence polarization, HTS; Bcl-2-like protein 1 (Homo sapiens), Q07817; GST-Bcl-xL / FITC-Bim BH3 peptide fluorescence polarization; inhibition, % at 10.9 µM; actives 0.7% (n = 320,000); AID 2129, 2009;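 active means inhibition above the mean of all tested compounds plus 3 SD, cutoff set per campaign, cut at about 30% in these data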;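 further: 0% = DMSO wells and 100% = unlabeled Bim-BH3 peptide competitor; inhibitors lower millipolarization by displacing the labeled peptide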
# GLD-1 RNA inh = GLD-1/TGE RNA complex disruptors, primary screen, biochemical, fluorescence polarization; Female germline-specific tumor suppressor gld-1 (Caenorhabditis elegans), Q17339; purified GLD-1 + fluorescein TGE RNA; inhibition, % at 5.96 µM; actives 0.44% (n = 320,000);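 active means percent inhibition above a per-plate cutoff, the plate mean of test compounds plus 3 SD, cut at about 30% in these data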;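 further: 0% = DMSO wells with GLD-1 and probe and 100% = wells lacking GLD-1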
# Target sequence (Q17339 whole entry, looked up): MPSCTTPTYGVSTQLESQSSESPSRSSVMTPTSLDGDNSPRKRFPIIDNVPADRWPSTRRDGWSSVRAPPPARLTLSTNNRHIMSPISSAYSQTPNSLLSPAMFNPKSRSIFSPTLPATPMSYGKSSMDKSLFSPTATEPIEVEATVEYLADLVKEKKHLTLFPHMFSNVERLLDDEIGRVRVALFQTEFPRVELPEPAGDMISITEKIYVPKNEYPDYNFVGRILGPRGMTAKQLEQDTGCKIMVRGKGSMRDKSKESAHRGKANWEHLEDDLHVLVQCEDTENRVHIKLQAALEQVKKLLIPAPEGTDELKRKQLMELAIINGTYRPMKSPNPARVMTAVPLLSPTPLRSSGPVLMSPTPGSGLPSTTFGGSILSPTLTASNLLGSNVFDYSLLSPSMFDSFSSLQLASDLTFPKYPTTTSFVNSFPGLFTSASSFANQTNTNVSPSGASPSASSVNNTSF
# Active calls of the source: *; nt = no result given; ! = a repeat was not active.
SMILES,Mcl1-Noxa inh,MCL1 BIM primary,Mcl1-Bid inh,Mcl-1 Bim block,BCLXL inh,GLD-1 RNA inh
O=C(O)C1CCCCC1C(=O)Nc1nc(-c2ccc(Cl)s2)cs1 (centres undefined),71*,25,-114,1,11,2
CC(C)Cn1cc(C(=O)N2CCC(C)CC2)c2c3ccccc3n(C)c2c1=O,22,1,-1,1,-1,5
CC(C)(C)C1CCC(C(=O)OCC(=O)Nc2ccc3[nH]c(=O)[nH]c3c2)CC1 (centres undefined),59*,-10,8,-1,-2,-9
O=C(/C=C/c1ccc(N2CCC(c3ccccc3)=N2)cc1)c1ccccc1,13,-50,-14,nt,34*,-84
Nc1cc(=O)[nH]c(SCC(=O)N2CCCC2)n1,nt,nt,nt,nt,nt,-2
C=CCOC(=O)C1=C(C)N=c2s/c(=C3\C(=O)N(CC(=O)O)c4ccccc43)c(=O)n2C1c1ccc(OC)cc1 (centres undefined),81*,16,3,nt,20,1
COc1ccc(/C=C2\SC(=S)N(CCC(=O)NC3=NCCS3)C2=O)cc1OC,56*,11,22,0,3,3
Cn1c(=O)c(C(=O)COC(=O)c2cc(-c3ccco3)nc3ccccc23)c(N)n(CC2CC2)c1=O,95*,44*,-7,5,27,12
Cc1ccc(S(=O)(=O)c2nc(-c3ccccc3)oc2N2CCCC2)cc1,nt,29,nt,nt,8,-1
COc1cccc(CN(C)C(=O)c2ccc3nccnc3c2)c1,26,48*,2,-1,41*,10
Cc1nc(C)c(NC(=O)N2CCc3ccccc32)cc1NC(=O)N1CCc2ccccc21,13,4,-13,-2,9,-3
CC1(c2ccccc2)NC(=O)N(CC(=O)Nc2ccc(N3CCOCC3)cc2)C1=O (centres undefined),nt,nt,nt,nt,nt,2
O=C(COC(=O)c1ccc(O)cc1)Nc1cc(C(F)(F)F)ccc1N1CCOCC1,nt,4,nt,nt,0,1
Cc1cccc(N/N=C/c2ccc(O)c(O)c2O)c1,53*,20,-189,nt,13,2
O=C(CSc1nnc2c(n1)[nH]c1ccccc12)Nc1nncs1,nt,4,nt,nt,8,-2
O=C(Nc1nc(-c2ccccn2)cs1)c1ccc(Cl)s1,-82,10,-51,0,9,-5
O=C(Cc1csc(Nc2nc(=S)[nH]c3ccccc23)n1)NCc1ccc(Cl)cc1,4,13,56*,2,8,-4
CCOC(=O)c1nnn(-c2nonc2N)c1CS(=O)(=O)c1ccccc1,11,-6,55*,-1,2,3
CC(C)Oc1ccc2c(=O)c(-c3ccccc3)coc2c1,44,10,64*!,-3,0,10
CC(=O)Oc1ccc(NC(=O)CSc2ccccc2)cc1,75*,2,8,0,1,3
O=C(CCNC(=O)c1ccco1)Nc1ccc(Cl)c(C(F)(F)F)c1,nt,-3,nt,nt,1,-7
CC(=O)Nc1cccc(NC(=O)c2c(-c3c(Cl)cccc3Cl)noc2C)c1,67*,4,-2,-3,6,5
CCCN(CC(=O)Nc1ccccc1C)C(=O)c1cccc(-n2cnnn2)c1,nt,-2,nt,nt,5,2
Cc1ccc(S(=O)(=O)/N=C(/Nc2ccc(O)c(C(=O)O)c2)c2ccccc2)cc1,nt,-9,nt,nt,-3,0
CC1Cc2ccccc2N1Cc1cc(=O)n2ccsc2n1 (centres undefined),30,26,-59,-2,33*,11
SMILES,Mcl1-Noxa inh,MCL1 BIM primary,Mcl1-Bid inh,Mcl-1 Bim block,BCLXL inh,GLD-1 RNA inh
CCOCCCNC(=O)c1ccc(Cn2c(=S)[nH]c3c([nH]c4ccc(OC)cc43)c2=O)cc1,56*,-23,-27,3,-28,2
O=C1N/C(=N/Nc2ccccc2)S/C1=C\c1ccccc1,97*,19,-56,-5,6,-3
O=C(/C=C/c1ccc(Br)cc1)NC(=S)Nc1ccc(S(=O)(=O)Nc2nccs2)cc1,52*,7,58*,-2,3,1
CCCCC(C(=O)NC1CCCC1)N(C(=O)c1snc(C(N)=O)c1N)c1ccc(C)cc1 (centres undefined),nt,4,nt,nt,1,3
CSc1c(CC(=O)Nc2ccccc2C(F)(F)F)n(Cc2ccccc2)c2ccccc12,10,3,58*,7,3,5
CCSc1ncc(/C=N/Nc2ccc([N+](=O)[O-])cc2)n1C,80*,-65,41,-3,-35,-12
Cc1ccccc1OCCCC(=O)Nc1ccc(N2CCOCC2)cc1,51*,0,-27,35,4,-7
Oc1ccc(Nc2ccnc3cc(Cl)ccc23)cc1,20,12,-10,nt,9,5
Cc1n[nH]c(=O)c2c(NC(=O)CSc3nc4ccccc4c(=O)n3CCCO)oc(C)c12,nt,1,nt,nt,2,3
O=[N+]([O-])c1ccc(N/N=C/c2cn(Cc3ccc(F)cc3)c3ccccc23)nc1,57*,-50,94*,-3,-28,-8
CCn1c(SCC(=O)N2CCCC2)nc2c1c(=O)n(C)c(=O)n2C,2,2,1,-1,52*,-1
O=[N+]([O-])c1c(NCCO)cc(N2CCC3(CC2)OCCO3)c2nonc12,6,-2,-8,3,-1,-12
O=C1c2ccccc2C(=O)N1CC#CCN1CCN(C(c2ccccc2)c2ccccc2)CC1,22,4,62*,-4,4,-2
Cc1cc(C)c2nc(N3CCCN(C(=O)c4ccco4)CC3)c(C#N)cc2c1,73*,22,55*,1,14,5
O=C(NCCC1=CCCCC1)c1cccc(S(=O)(=O)N2CCCCC2)c1,nt,-4,nt,nt,0,-1
Cc1c(NC(=O)C(C)OC(=O)c2ccc(NC(=O)CC#N)cc2)c(=O)n(-c2ccccc2)n1C (centres undefined),nt,-8,nt,nt,-1,-13
CN(C)c1ccc(C(CNC(=O)c2ccc(C#N)cc2)c2c[nH]c3ccccc23)cc1 (centres undefined),79*,-3,-6,-1,1,3
CC(NC(=O)CCCc1nnc2n(C)c(=O)c3sccc3n12)c1ccccc1 (centres undefined),nt,2,nt,nt,5,-4
Cc1ccc(/C=C2/Sc3ccc(C(=O)N4CCN(C)CC4)cc3NC2=O)cc1,nt,34,nt,nt,37*,17
CCN(CC)S(=O)(=O)c1ccc(N2CCc3cc(OC)c(OC)cc3C2)nc1,nt,4,nt,nt,3,2
COc1ccc(-n2c(N)c(-c3nc4ccccc4n3C)sc2=S)cc1,89*,2,-7,-3,6,-2
